# Laboratory results: PubChem BioAssay AID652104 (National Center for Advancing Translational Sciences (NCATS), 2013)
# In all, about 410,000 compounds went through this assay and about 7,200 (1.8%) were called active. A call without a number means that no potency is given here. Not shown: some 7% with an inconclusive outcome. This is one part of a sample in which actives are shown more often than they occur. Values without a mark were called inactive. The call rests on the fitted dose curve; in most records, active means well fitted activation curve with a large enough effect; inconclusive means small, poorly fitted or top-dose-only effect, or another doubt; inactive means no such curve, though single readings can be large or run the other way.
# Experiment: qHTS of TDP-43 Inhibitors; further: nearly all actives have a fitted effect of over 50% in size
# Settings: TDP-43 expressing yeast growth rescue, BacTiter-Glo, 24 h; series mostly up to 46.1 µM
# Procedure, shortened: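 Growth rescue of TDP-43-toxic yeast measured as ATP luminescence (BacTiter-Glo). Cells grown to mid-log in raffinose, induced in galactose at OD600=0.02, exposed to compound 24 hr at 30 deg C.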
# Potency means the concentration at half of the fitted maximal effect.
SMILES,growth rescue (activation),Potency
CCCC12CN3CC(C)(CN(C1)C3c1ccccc1Cl)C2=O (stereo unspecified),,inactive
Cc1ccc(C)c(N2CCN(c3ccc4cc(S(=O)(=O)N5CCC(C)CC5)ccc4n3)CC2)c1,,inactive
COc1ccccc1-n1c(-c2ccc(C)cc2)cn2c3c(=O)n(C)c(=O)n(C)c3nc12,,inactive
CC(NC(=O)COc1ccccc1)C(=O)NC1=NCCS1 (stereo unspecified),,inactive
Cc1ccc(NC(=O)COc2coc(CN3CCc4ccccc4C3)cc2=O)cc1Cl,,inactive
CCOc1ccc(NC(=O)CSc2nncn2C)cc1,,inactive
CCCn1c(=N)n(CC(O)COc2ccccc2OC)c2ccccc21 (stereo unspecified),,inactive
CCc1cccc(C)c1NS(=O)(=O)c1ccc(-c2cc(C)no2)s1,,inactive
O=C(NC1(C(F)(F)F)NC(=O)N(Cc2cccnc2)C1=O)c1ccccc1Cl (stereo unspecified),,inactive
O=C1C2C3C=CC(C3)C2C(=O)N1c1ncc([N+](=O)[O-])s1 (stereo unspecified),,14.1 µM (active)
C=CCn1c(-c2ccc3[nH]c(C)c(C)c3c2)n[nH]c1=S,,inactive
CCOc1cccc(NC(=O)c2ccc(F)c(S(=O)(=O)N(CC)c3cccc(C)c3)c2)c1,,inactive
COc1ccc(Cn2c(=O)sc3ccccc32)cc1OC,,11.2 µM (active)
Cc1ccc2nc(COc3cccc(NC(=O)c4cccc(Cl)c4)c3)cc(=O)n2c1,,inactive
Cc1ccc(Cl)cc1NC(=O)CCC(=O)N1CC(C)Sc2ccccc21 (stereo unspecified),,25.1 µM (active)
COc1ccc([C@H]2CC(=O)C=C(/C=C/c3ccc(Cl)cc3)C2)cc1,,inactive
CCC(=O)Nc1ccc(C)cc1-c1nc2ccccc2n(Cc2ccccc2)c1=O,,inactive
COc1ccc(C2CC(=O)C=C(NCC3CCCO3)C2)cc1 (stereo unspecified),,inactive
CC(=O)c1ccc(NC(=O)CSc2nnc(NC(=O)Nc3ccccc3)s2)cc1,,inactive
Cc1ccc2nc(N3CCN(c4cccc(Cl)c4)CC3)c3nnnn3c2c1,,inactive
Cc1ccc(-n2ncc3c(Nc4cccc(C(=O)O)c4)ncnc32)cc1,,inactive
O=C(NC1CCCCC1)c1ccc(Cn2c(SCc3ccccc3)nc3cccnc32)cc1,,inactive
O=C(CCOc1ccccc1)N(Cc1cccnc1)c1nc2ccc(Cl)cc2s1,,inactive
CCCN1CCN(CCCNC(=O)c2cnn(-c3ccc(C)cc3)c2-n2cccc2)CC1,,inactive
Cc1ccc(NC(=O)c2cc(S(=O)(=O)NCCC3=CCCCC3)ccc2F)cc1C,,inactive
COC(=O)c1ccc(-c2nc3cc(NC(C)=O)ccc3o2)cc1,,inactive

SMILES,growth rescue (activation),Potency
Cc1cc2c(cc3c(SCc4cccc(Cl)c4)nnc(C)n32)o1,,20 µM (active)
O=C(CSc1ccc2nnc(-c3ccccc3)n2n1)N1CCCc2ccccc21,,inactive
Cc1cc(C)c(S(=O)(=O)N2CCOCC2)cc1C,,inactive
CC1CCCN(c2nc3c(S(=O)(=O)c4ccc(C(C)C)cc4)nnn3c3ccsc23)C1 (stereo unspecified),,inactive
COc1ccc(C2=NS(=O)(=O)N(C)C(C(=O)N(C)Cc3ccccc3)=C2)cc1,,inactive
Cc1csc(NC(=O)CSc2nnc(-c3cccnc3)o2)n1,,inactive
CCc1ccc(C2C(C(=O)Nc3ccccc3)=C(C)Nc3c(C(=O)Nc4ccc(C)cc4)cnn32)cc1 (stereo unspecified),,inactive
COc1ccccc1CN1CCC(CNC(=O)c2cnn(-c3ccccc3Cl)c2C2CCN(C(=O)OC(C)(C)C)CC2)CC1,,inactive
Cc1ccccc1S(=O)(=O)NC(=O)C1(C)CCN1C(=O)C1(c2ccccc2)CCCC1 (stereo unspecified),,35.5 µM (active)
COC(=O)CN1C(=O)CSc2ccc(S(=O)(=O)Nc3cc(C)ccc3C)cc21,,inactive
CN(C(=O)CSc1nnc(NC(=O)Nc2ccccc2)s1)c1ccccc1,,inactive
COc1ccc(CC(=O)Nc2ccc(-c3nc4ccccc4s3)c(C)c2)cc1,,inactive
CCOc1ccc(N(CC)C(=O)c2noc3c2COc2ccc(C)cc2-3)cc1,,inactive
CC(NC(=O)c1cc2c(=O)n3ccccc3nc2n(C(C)C)c1=N)c1ccccc1 (stereo unspecified),,inactive
COc1ccc(CCNc2nc(-c3ccc(Cl)cc3)cc(C(F)(F)F)n2)cc1OC,,inactive
Cc1ccc(-c2ccc(CCC(=O)O)n2-c2ccc(C(N)=O)cc2)cc1,,inactive
CCOc1ccc(NC(=O)C2CCN(S(=O)(=O)c3cc(-c4noc(C)n4)ccc3C)CC2)cc1,,inactive
Nc1ccccc1Sc1cc(Cl)nnc1Cl,,12.6 µM (active)
COc1cccc(N2C(=O)CC(N3CCc4ccccc4C3)C2=O)c1 (stereo unspecified),,17.8 µM (active)
CCOc1ccc(-n2nc3ccc(NC(=O)c4ccc(OC)c(Cl)c4)cc3n2)cc1,,inactive
COc1ccccc1-c1cc2nc(C)c(CCC(=O)O)c(C)n2n1,,inactive
Cc1ccc(NC(=O)Cc2ccc(NC(=O)N3CCCCc4ccccc43)cc2)cc1,,inactive
CCOc1cc(/C=N/Nc2cc(C)nc3ccc(C)cc23)ccc1O,,15.8 µM (active)
O=C(CSc1nccn1-c1ccc(F)cc1)Nc1cccc2ccccc12,,17.8 µM (active)
Cn1c(=O)c(C(=O)O)nn(-c2ccccc2)c1=O,,inactive
Cc1ccc(C(=O)OCC(=O)NC2CCCCCCC2)cc1C,,inactive

SMILES,growth rescue (activation),Potency
CCOC(=O)C1CCCN(C(=O)c2ccc3c(c2)sc2nc(-c4ccc(CC)cc4)cn23)C1 (stereo unspecified),,inactive
CC1CC(=O)Nc2ccccc2N1S(=O)(=O)c1cccs1 (stereo unspecified),,inactive
CCN(CC)C(=O)Oc1ccc(Br)cc1C(=O)Nc1ccc(F)c(Cl)c1,,inactive
CCOc1ccccc1CNCc1c(C(=O)O)c(C)n(Cc2ccc(C)cc2)c1C,,inactive
COc1ccc(Br)cc1CN(C)CC(=O)Nc1cc([N+](=O)[O-])ccc1OC,,inactive
Cc1ccc2c(=O)c(C(=O)c3cccc(Cl)c3)cn(CC(=O)NCc3ccccc3)c2n1,,inactive
COc1cccc(N2CCN(C3CC(=O)N(c4ccc(Cl)cc4)C3=O)CC2)c1 (stereo unspecified),,inactive
COc1cccc(CNC(=O)c2ccc3c(Cl)c4c(nc3c2)CCCC4)c1,,15.8 µM (active)
CCCN(CCC)S(=O)(=O)c1ccc(C(=O)Nc2sc3c(c2C(=O)OC)CCN(CC)C3)cc1,,inactive
O=C1OC(OC(=O)c2ccccc2Br)C(N2CCOCC2)=C1Cl (stereo unspecified),,inactive
COc1ccc(C(=O)NC2CCCc3c2cnn3-c2cccc(C)c2C)c(OC)n1 (stereo unspecified),,15.8 µM (active)
O=C(c1ccc(Cl)nc1)N1CCN(S(=O)(=O)c2ccc3c(c2)OCCO3)CC1,,inactive
Cc1ccc(Cc2c(-c3ccco3)nc3ccc(Cl)cn23)cc1,,6.31 µM (active)
Cc1ccccc1S(=O)(=O)NC(=O)C1(C)CCN1C(=O)C1(c2ccc(Cl)cc2)CC1 (stereo unspecified),,28.2 µM (active)
COc1ccc(-c2onc(C)c2C)cc1S(=O)(=O)NCC1CCN(Cc2cccc(F)c2)CC1,,inactive
Cc1ccc(-c2nnc(SCC(=O)N/N=C/c3cccs3)n2-c2ccc(C)cc2)cc1,,22.4 µM (active)
Cc1ccc(-c2nnc(Nc3cccc(Br)c3)c3ccccc23)cc1S(=O)(=O)NCC1CCCO1 (stereo unspecified),,inactive
COc1ccc(NC(=O)C2Cc3c(-c4ccc(Cl)cc4)ccnc3O2)cc1 (stereo unspecified),,14.1 µM (active)
CCCCN(C)c1nnc(NC(=O)Nc2ccc(Br)c(C)c2)s1,22.1% [at 9.22 µM],
COc1ccccc1-c1cc2nc(C)c(CCC(=O)NC3CCCCC3)c(C)n2n1,,inactive
O=[N+]([O-])c1cc(C(F)(F)F)ccc1NN=C1CCCC1,,inactive
Cc1c(NC(=O)CCC2CCCCC2)cc(C(=O)N2CCOCC2)cc1[N+](=O)[O-],,inactive
O=C(CSC1=NCCS1)Nc1nc(-c2ccccc2)cs1,,22.4 µM (active)
Cc1cccc(NC(=O)CSC(N)=O)c1C,,inactive
Clc1ccc(C2=CSC3=Nc4cccc5cccc(c45)N23)cc1,,17.8 µM (active)
CCn1c(C(=O)Nc2cc(Cl)ccc2C)cc2sc(Cl)cc21,,inactive

SMILES,growth rescue (activation),Potency
Cc1c(Cl)cccc1NC(=O)Cn1cc(C(=O)c2cccs2)c2ccccc21,,inactive
Cc1ccccc1CNC(=O)CCCn1nc(C)c2sc3ccccc3c2c1=O,,inactive
CCn1c(COc2ccccc2)nnc1SCC(=O)Nc1ccc2c(c1)OCCO2,,inactive
CCCCN(CC)CCCNC(=O)c1nn(C)c2c1CSc1ccccc1-2,,inactive
CCOc1ccc(C(=O)c2cn(Cc3ccccc3OC)c3ccc(F)cc3c2=O)cc1,,inactive
CCOC(=O)c1cnc(SCC(=O)Nc2ccccc2C(=O)OC)nc1N,,22.4 µM (active)
CC(=O)Nc1cc(C(=O)NCc2ccc(F)cc2)ccc1Sc1ccc(F)cc1,,31.6 µM (active)
Cc1c(CCNC(=O)c2ccc(C(F)(F)F)cc2)sc2nc(-c3ccc(F)cc3)nn12,,inactive
CC(C)(C)Nc1c(-c2cccs2)nc2ccccn12,,inactive
Nc1cccc(-c2cc(-c3ccccc3)nc(-c3cccc(N)c3)n2)c1,,14.1 µM (active)
COc1cc(OC)c(NC(=O)Cc2ccc(-n3c(C)nc4cccnc43)cc2)cc1Cl,,inactive
CC1CC(C)(C)NC(=S)N1CCC(=O)N1CCN(Cc2ccccc2)CC1 (stereo unspecified),,inactive
CCC(C)c1ccc2oc(-c3ccc(NC(=O)c4cc5ccccc5o4)cc3)nc2c1 (stereo unspecified),,inactive
Cc1ccc(NC(=O)c2cn3c4c(ccc(Cl)c4c2=O)OC(C)C3)cc1C (stereo unspecified),,inactive
Cn1c(=O)sc2cc(NS(=O)(=O)c3ccc(C(C)(C)C)cc3)ccc21,,inactive
CC(=O)C1=C(C)NC(=O)NC1c1ccc2c(c1)OCO2 (stereo unspecified),,inactive
COc1ccc(OC)c(CCNC(=O)c2nn(C)c3c2CS(=O)(=O)c2ccccc2-3)c1,,inactive
COc1ccccc1OCCC(=O)OCC(=O)NC(=O)NC(C)(C)C,,inactive
O=C(COc1ccccc1)Nc1nonc1NC(=O)COc1ccccc1,,inactive
O=C(NCCCN1CCN(c2cccc(Cl)c2)CC1)c1nnc(Cc2ccc(F)cc2Cl)o1,,inactive
CCc1c(-c2ccc(F)cc2)ncn1Cc1cccc(-c2ccccc2)c1,,15.8 µM (active)
Cc1ccc(C(=O)N2c3ncnn3C3(CCCCC3)[C@@H]3CCCC[C@@H]32)cc1,,22.4 µM (active)
Cc1nc2ccccc2nc(=O)c1NNc1ccc([N+](=O)[O-])cc1,12.8% [at 9.22 µM],
